Screening data: PubChem BioAssay, several laboratories
Gli-Sufu block: Gli-Sufu pathway antagonists, primary screen, luciferase luminescence, Sufu-KO-LIGHT cells, uHTS; Sufu-KO-LIGHT fibroblasts, Gli luciferase reporter luminescence; inhibition, % at 5 µM; 0.74% of 340,000 active;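 active = inhibition above about 55%, limit read from the data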
CSC inhib: cancer stem cell viability inhibitors, primary screen, luminescence; cancer stem cell-like cells viability; inhibition, % at 7.5 µM; 1.1% of 300,000 active; AID 2717, 2010; in the data active = inhibition above about 75%; tested in HMLE shEcad cells
Jurkat NFkB inh: inhibitors of induced NF-kB luciferase reporter, primary screen, TCR NF-kB activation inhibitor project, cell-based, luminescence, uHTS; Jurkat, PMA/ionomycin-induced NF-kB luciferase reporter; inhibition, % at 4 µM; 0.53% of 330,000 active; in the data active = inhibition above about 50%
Mdm2-MdmX inh: inhibitors of human Mdm2-MdmX association, primary screen, cell-based, luminescence, split luciferase, SaOS-2, uHTS. 3% of 330,000 active. SaOS-2 split-luciferase Mdm2/MdmX complementation. Protein Mdm4 (Homo sapiens) + E3 ubiquitin-protein ligase Mdm2 (Homo sapiens), …. inhibition, % at 8 µM. AID 485346, 2010;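 active = inhibition of at least 50% at 8 µM in the primary screen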
aSyn UTR inh: MLPCN primary screen, SNCA 5' untranslated region. inhibition, % (tested at 7.5 µM). alpha-synuclein 5'UTR reporter, inhibitor activity. AID 1813, 2009. 0.82% of 300,000 active; in the data active = inhibition above about 60%;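 note: H4 neuroglioblastoma cells stably carrying SNCA 5'UTR luciferase fusion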
697 NFkB inh: inhibitors of PMA/ionomycin-induced NF-kB reporter, 697 cells, primary screen, B-cell NF-kB inhibitor project, cell-based, luminescence, uHTS. 697 B-cell NF-kB luciferase reporter, 16 h. inhibition, % at 4 µM. 0.33% of 330,000 active; in the data active = inhibition above about 35%
Gli antag conf: Gli-SUFU pathway antagonists, confirmation, single concentration, luciferase luminescence, Sufu-KO-LIGHT cells; shares compounds with Gli-Sufu block; Gli luciferase reporter; 40% of 2,500 active; inhibition, % at 5 µM;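 active = mean inhibition at 5 µM reaching about 45%, limit read from the data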
Gli cytotox: cytotoxicity in Sufu-KO-LIGHT cells, confirmation, cytotoxicity control for Gli-SUFU antagonist project, cell-based, ATP luminescence, single concentration | shares compounds with Gli-Sufu block | cytotoxicity, % at 5 µM | 32% of 2,500 active | AID 651994, 2013;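 active = mean cytotoxicity at 5 µM above about 25%, limit read from the data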;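 note: cells exposed to compound overnight for roughly 16 to 18 hours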
Wnt3a counter: Wnt3a reporter signal inhibition, confirmation, counter-screen for Gli-SUFU antagonist project, Wnt-LIGHT cells, luminescence, single concentration; 20% of 2,500 active; Wnt3a-driven luciferase reporter; AID 651995, 2013; inhibition, % at 6.25 µM; shares compounds with Gli-Sufu block;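 active = mean inhibition above about 25%, limit read from the data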
Of the large screens only hits and unclear results are named; the others gave an inactive call (follow-up assays come after a bar, where shown). Most compounds without a hit are left out; they make up all but 4.5% or so of the library.

O=C(NCCOCc1ccccc1)C(c1ccccc1)c1ccccc1	none
COC(=O)[C@@H]1[C@H](CCc2ccccc2)NC(=O)N(Cc2ccccc2)[C@@H]1C	none
CCOC(=O)/C=c1\s/c(=C\c2ccc3c(c2)OCCO3)c(=O)n1CC(=O)NCC1CCCO1 (centres undefined)	none
COc1cccc(NC(=O)CSc2nc3ccccc3c(=O)n2CCCC(=O)NCC2CCCO2)c1 (centres undefined)	none
CC(C)COc1cccc(C(=O)Nc2ccc(CN3CCOCC3)cc2)c1	none | Gli antag conf inactive | Gli cytotox inactive | Wnt3a counter inactive
COc1cccc(CNCc2ccc(OC)cc2OC)c1	none
COc1ccccc1NS(=O)(=O)c1ccc2c(c1)CCN2C(=O)CCC(=O)O	none | Gli antag conf inactive | Gli cytotox inactive | Wnt3a counter inactive
Cc1ccccc1OCC(=O)Nc1ccccc1NC(=O)c1ccco1	none
COc1ccc(-c2cc(C)no2)cc1S(=O)(=O)NCC(C)c1ccccc1 (centres undefined)	Gli-Sufu block 76 | Gli antag conf inactive | Gli cytotox inactive | Wnt3a counter inactive
CCOC(=O)C1(CCOc2ccccc2)CCN(Cc2cc(OC)c3c(c2)OCO3)CC1	none | Gli antag conf inactive | Gli cytotox inactive | Wnt3a counter inactive
CC(C)[C@H](N)c1nnc(SCc2ccc(Cl)cc2)o1	none
COc1ccc(-n2c(=O)/c(=C\c3cccs3)s/c2=C(/C#N)C(=O)N2CCN(C)CC2)cc1	Gli-Sufu block 57 | Gli antag conf inactive | Gli cytotox inactive | Wnt3a counter inactive
CC1CCCCN1S(=O)(=O)c1ccc(C(=O)Nc2nnc(-c3ccncc3)o2)cc1 (centres undefined)	none
O=C(c1ccc(=O)[nH]n1)N1CCN(S(=O)(=O)c2ccc3ccccc3c2)CC1	Gli-Sufu block 63.5 | Gli antag conf inactive | Gli cytotox inactive | Wnt3a counter inactive
O=C(NCc1ccccc1)C1CCN(S(=O)(=O)N2CCCCCC2)CC1	none
Cc1ccc(O)c(NC(=O)C2=CC(c3cccs3)=NS(=O)(=O)N2C)c1	Gli-Sufu block 93.9 (no result: CSC inhib) | Gli antag conf inactive | Gli cytotox inactive | Wnt3a counter inactive
c1ccc2c(c1)OCC(CNc1ncnc3sccc13)O2 (centres undefined)	Gli-Sufu block 76 (no result: Jurkat NFkB inh, Mdm2-MdmX inh, 697 NFkB inh) | Gli antag conf 74 | Gli cytotox inactive | Wnt3a counter inactive
COc1cccc(-c2nnc(NC(=O)c3cccc(F)c3)o2)c1	none
Cc1cc(C)c(S(=O)(=O)N2CCN(C(=O)C3CCCO3)CC2)c(C)c1 (centres undefined)	Gli-Sufu block 58 (no result: aSyn UTR inh) | Gli antag conf inactive | Gli cytotox inactive | Wnt3a counter inactive
O=C(COc1cc2oc(=O)cc(-c3ccccc3)c2cc1Cl)NCc1ccccn1	none | Gli antag conf inactive | Gli cytotox inactive | Wnt3a counter inactive
CCCc1cc(C(=O)N2CCN(c3ccc(C(F)(F)F)cn3)CC2)sc1C	none
Cc1cc(C)n(-c2nc(NC(C)(C)C)nc(NC(C)(C)C)n2)n1	none
Nc1ccccc1SC1CC(=O)N(Cc2ccccc2)C1=O (centres undefined)	none
Cc1cc(F)ccc1S(=O)(=O)N1CCCOC1CNC(=O)C(=O)NCCCN1CCOCC1 (centres undefined)	none
CCCCCn1c(CN2CCN(c3cc(Cl)ccc3C)CC2)nc2c1c(=O)[nH]c(=O)n2C	CSC inhib 112 | Gli antag conf inactive | Gli cytotox inactive | Wnt3a counter inactive
CCCCCCCNC1=CC(=O)CC(c2ccccc2)C1 (centres undefined)	Gli-Sufu block 58.5 | Gli antag conf 51.5 | Gli cytotox inactive | Wnt3a counter inactive
COc1cc(CN(C)CC2CCCN(CCc3ccc(F)cc3)C2)c(Cl)cc1O (centres undefined)	Gli-Sufu block 55 | Gli antag conf inactive | Gli cytotox inactive | Wnt3a counter inactive
c1ccc(-c2nn(-c3ccccc3)[n+](-c3ccccc3)n2)cc1	Gli-Sufu block 63 (no result: CSC inhib, Jurkat NFkB inh, Mdm2-MdmX inh, aSyn UTR inh, 697 NFkB inh) | Gli antag conf 67 | Gli cytotox inactive | Wnt3a counter 33
O=C(NCc1ccc(F)cc1)C1CCN(S(=O)(=O)c2cccc3nonc23)CC1	none
CSc1nnc(-c2ccc([N+](=O)[O-])cc2)o1	Gli-Sufu block 93 | Gli antag conf inactive | Gli cytotox inactive | Wnt3a counter inactive
Cc1nc2ccc(S(=O)(=O)NCC(=O)NCCN3CCCCCC3)cc2s1	Gli-Sufu block 83.0 | Gli antag conf inactive | Gli cytotox inactive | Wnt3a counter inactive
Cc1cccc(NS(=O)(=O)c2ccc(C)c(NS(=O)(=O)c3cccs3)c2)c1	Gli-Sufu block 96.4 (no result: CSC inhib, aSyn UTR inh) | Gli antag conf inactive | Gli cytotox inactive | Wnt3a counter inactive
C=C(C)CSc1nc2sc3c(c2c(=O)n1C1CCCCC1)CCN(C)C3	Gli-Sufu block 58.1 | Gli antag conf 47.2 | Gli cytotox 25.0 | Wnt3a counter inactive
O=C(C[C@H]1C/C=C\C[C@H](NC(=O)OCC2c3ccccc3-c3ccccc32)C(=O)OC[C@@H]2CCCN2C1=O)N[C@H](CO)Cc1ccccc1	none (no result: CSC inhib, aSyn UTR inh) | Gli antag conf 46 | Gli cytotox inactive | Wnt3a counter inactive
C=CCNc1sc(C(=O)c2ccc(C)cc2)c(N)c1C#N	none
CS(=O)(=O)N(CC(=O)Nc1ccccc1Sc1ccccc1)c1ccc(F)cc1	Gli-Sufu block 64.6 | Gli antag conf inactive | Gli cytotox inactive | Wnt3a counter inactive
Cc1ccc(N2CC(C(=O)Nc3nc4ccc(S(C)(=O)=O)cc4s3)CC2=O)cc1C (centres undefined)	none | Gli antag conf inactive | Gli cytotox inactive | Wnt3a counter inactive
O=[N+]([O-])c1ccc(N2CCN(C(=S)NCc3ccc(Cl)cc3)CC2)cc1	Gli-Sufu block 57.8 | Gli antag conf inactive | Gli cytotox inactive | Wnt3a counter inactive
COc1ccc(CC(=O)Nc2nnc(C(C)(C)C)s2)cc1OC	none
COc1ccc(C(=O)NC2CC3CCCC(C2)N3Cc2ccccc2)cc1OC (centres undefined)	Gli-Sufu block 57.3 | Gli antag conf inactive | Gli cytotox inactive | Wnt3a counter inactive
O=C(/C=C/c1ccccc1)NNC(=O)c1cccc(Cl)c1	none
Cn1ncc(Cl)c1C(=O)N1CCN(C23CC4CC(CC(C4)C2)C3)CC1	Gli-Sufu block 98.6 | Gli antag conf inactive | Gli cytotox inactive | Wnt3a counter inactive
Cc1ccc(C)c(N2CCN(c3nc4ccccc4c(=O)n3Cc3ccccc3)CC2)c1	none (no result: CSC inhib) | Gli antag conf inactive | Gli cytotox inactive | Wnt3a counter inactive
Cc1c(C(C)C)c(=O)n(-c2ccc(S(=O)(=O)NC3CCCCC3)cc2)n1C	Gli-Sufu block 68.4 | Gli antag conf 60.3 | Gli cytotox 25.3 | Wnt3a counter inactive
